Screening data as filed in PubChem.
Hits are enriched below; roughly 8% of the tested compounds scored in any of these assays.
HCMV inh: blocks human cytomegalovirus replication; HFF cells, HCMV-luciferase reporter, 72 h; hits give low values; activity change, negative = inhibition, % at 57.5 µM; actives 4.5% (n = 410,000); AID 1259415; in the data active = activity change below about -60%; inconclusive = no clear call, values can overlap the other calls; inactive = above about -39%; also: % is scaled to controls: 0 for no effect and ±100 for the full control effect
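After 16 h attachment at 37C, HFF cells received test compound and HCMV-luciferase (1 PFU/cell); reporter luminescence read 72 h later, data normalized against buffer-only and known inhibitor Salinomycin.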
LASV entry inh: Lassa virus entry inhibition; Potency, µM (series often up to 37.9 µM), inactives show top-dose activity change, negative = inhibition, usual class: inhibitors; actives 1.2% (n = 300,000); AID 540256; Lassa virus pseudotype entry inhibition, cell reporter; calls by dose curve; tested in HEK293 cells; also: potency is read from the fitted curve at half-maximal effect; % is scaled to controls: 0 for no effect and ±100 for the full control effect; nearly all actives have a fitted effect of over 50% in size
SARS PLpro yeast: inhibitors of SARS-CoV papain-like protease in yeast; AID 485353; Potency, µM (top dose mostly 32.9 µM), without a hit: at the highest dose activity, positive = growth rescue, hits mostly activators; S. cerevisiae expressing SARS-CoV PLpro, growth rescue; actives 0.19% (n = 330,000); calls by dose curve; also: potency is read from the fitted curve at half-maximal effect; 0% is about no effect; nearly all actives have a fitted effect of over 55% in size
MARV entry inh: Marburg virus entry inhibition; Marburg virus pseudotyped entry inhibition, cell reporter; Potency, µM (series often up to 37.8 µM), without a hit: at the top dose activity change, negative = inhibition, actives largely listed as inhibitors; actives 1.8% (n = 300,000); calls by dose curve; tested in HEK293 cells; also: potency is read from the fitted curve at half-maximal effect; % is scaled to controls: 0 for no effect and ±100 for the full control effect
FMDV antiviral: blocks foot and mouth disease virus | FMDV antiviral cell-based qHTS | Potency, µM (doses to about 57.9 µM), for inactives: top-dose activity change, negative = inhibition, actives largely listed as inhibitors | actives 1.2% (n = 410,000) | AID 1159524; calls by dose curve; tested in HEK293T cells; also: read-out not given here; potency is read from the fitted curve at half-maximal effect; % is scaled to controls: 0 for no effect and ±100 for the full control effect; nearly all actives have a fitted effect of over 45% in size
HCV inhibitor: HCV inhibition; actives 3.4% (n = 340,000); AID 651820; Potency, µM (top dose mostly 41.8 µM), without a hit: top-dose activity change, negative = inhibition, most hits filed as inhibitors; Huh7.5.1 HCVcc-Cre infection, luciferase reporter, 44 h; active = well fitted inhibition curve with a large enough effect; inconclusive = small, poorly fitted or top-dose-only effect, or another doubt; inactive = no such curve, though single readings can be large or run the other way; also: potency is read from the fitted curve at half-maximal effect; % is scaled to controls: 0 for no effect and ±100 for the full control effect
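Cells (1,000/well) were plated 4 h before compound, then infected with HCVcc-Cre virus (~0.5 moi). After 44 h further culture, infection was read as luciferase luminescence following a 15 min substrate incubation at room temperature.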
Starred values were filed as active, the others as inactive; ? = inconclusive; · = no result given; + = active, no number; [ ] = remark or other dose.

SMILES	HCMV inh	LASV entry inh	SARS PLpro yeast	MARV entry inh	FMDV antiviral	HCV inhibitor
CCOC(=O)c1c(C=O)c(C)n(Cc2ccc(C)cc2)c1C	-1.1	?	-27.9%	?	?	3.16µM*
O=C1CC(c2cccc(Br)c2)c2cc3c(cc2N1)CCC3 (centres undefined)	-65.4*	?	-36.4%	?	?	?
COC(=O)C1(O)CC(c2ccccc2)C(C(=O)c2ccccc2)N1c1ccc(F)cc1 (centres undefined)	-29.7	·	·	·	·	·
CCOc1cc(CNCCSc2nnnn2C)cc(Br)c1OCc1ccccc1	40.5	?	-2.2%	?	?	2.82µM*
COc1ccc(-n2c(=S)[nH]c3ccccc3c2=S)cc1	-64.2*	·	2.2%	·	32.9%	-0.6%
Oc1ccc2ccccc2c1N=Nc1ccccn1	-97.7*	8.91µM*	-22.1%	?	?	8.91µM*
Cc1cccc2cc(C(c3nnnn3Cc3ccccc3)N3CCCc4ccccc43)c(=O)[nH]c12 (centres undefined)	-82.7*	-9.6%[14.3 µM]	13.1%	?	35.7%	·
CCOC(=O)c1ccc(NC[C@@H](O)COc2ccccc2)cc1	·	·	·	-1.6%[46.1 µM]	·	·
CCOc1ccc(OCC)c(NS(=O)(=O)c2c(C(=O)N3CCCCCC3)c(C)n(C)c2C)c1	-0.9	-18.8%[46.1 µM]	·	·	58.3%	·
COc1ccccc1NC(=O)N[C@H]1CC[C@@]23CCCN2C(=O)CCC[C@H]3[C@H]1C	0.4	·	·	·	·	·
O=C(Cc1cn2ccsc2n1)OCc1ccccc1	7.8	5.01µM*	-3.1%	7.08µM*	15.1%	8.2%
N#Cc1ccc(OCC(O)CN2CCN(c3ncc(C(F)(F)F)cc3Cl)CC2)cc1 (centres undefined)	-71.9*	?	-14.1%	?	-28.8%	?
Cc1csc(SCC(=O)Nc2oc(C)c3c(C)n[nH]c(=O)c23)n1	3.3	-4.7%	·	-3.1%	-17.5%	6.9%
Cc1ccccc1/C=C\c1nc2ccccc2c(=O)[nH]1	46.9	?	0.3%	?	25.3%	10µM*
O=C(NNc1nc(-c2ccccc2)cs1)c1ccccc1	-32.9	?	-1.3%	?	24.1%	?
N#CC(=C(O)COC(=O)Cc1c[nH]c2ccccc12)c1nc2ccccc2[nH]1	-6.4	0.3%[46.1 µM]	·	14.0%[46.1 µM]	11.7%	-23.7%
CC(=O)Nc1ccccc1-c1nc(CNC(=O)c2ccc(C)cc2)c(C)o1	·	·	·	·	11.7%	·
Cc1ccc(-c2nc(CS(=O)(=O)CC(=O)Nc3ccc(Br)cc3F)c(C)o2)cc1	-5.9	17.9%[46.1 µM]	·	5.7%[46.1 µM]	-5.8%	·
CC(=O)Oc1ccccc1C(=O)C=Cc1cccc([N+](=O)[O-])c1	-77.0*	?	·	?	28.2µM*	?
CCc1cc2c(=O)n(Cc3ccco3)c(SCC(=O)NCC3CCCO3)nc2s1 (centres undefined)	?	?	2.9%	?	25.1µM*	10µM*
O=C(NCc1ccc(F)cc1)c1ccc2c(Cl)c3c(nc2c1)CCCC3	-72.9*	-1.1%[46.1 µM]	·	?	-19.1%	·
O=C(COc1ccc(Cl)cc1Cl)Nc1ccc(Cl)cn1	50.0	?	-4.4%	?	·	-22.0%
NC1(C#Cc2ccc3c(=O)c4ccccc4sc3c2)CCCCC1	25.9	·	4.3%	·	-18.6%	-7.9%
Cc1c(C(=O)N2CCC(C)CC2)c(S(=O)(=O)Nc2cccc(C#N)c2)c(C)n1C	58.6	21.1%[46.1 µM]	·	·	53.3%	·
CC1(C(=O)Nc2ccc3[nH]ncc3c2)CCN1C(=O)C1(c2ccccc2)CC1 (centres undefined)	-98.0*	·	·	·	-15.7%	·
O=C1C=CC(=NN=C(c2ccccc2)c2ccccc2)C=C1	-80.2*	·	·	·	2.6%	·
